This passage reports manual score results from PubChem BioAssay AID623868 (Vanderbilt High Throughput Screening Facility, 2012).

The whole screen tested about 2,100 compounds, of which about 760 (36%) were called active.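 Rule for the calls: active = thallium-flux fluorescence traces judged by eye to show enhanced or reduced glutamate response, manual score 1 or -1, so both directions (some results past the limit were not filed as active); inactive = the rest, including fluorescent or raised-baseline compounds.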 A selection follows.

This test is described as follows: non-GIRK thallium flux modulation in mGlu8 cells, confirmation, counter-screen for GIRK activator project, cell-based, HEK-293 rmGlu8, no GIRK (AID 623868).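 Note: extra codes mark interference with 3 for fluorescent and 4 for baseline rise.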 Conditions: thallium flux fluorescence, at 10 µM, actives lie on both sides, codes: 1 enhancer, -1 blocker, 0 none, thallium stimulus containing EC20 glutamate. On the technique in general: Counterscreens check selectivity or assay interference.
With `Cc1cnc(NC(=O)CSc2nc3ccccc3c(=O)[nH]2)s1`, the manual score was 0 (inactive). Regarding `CC1=NN(C(N)=S)C(=O)C1N=Nc1ccccc1C` (stereo unspecified), the manual score was 1 (active). The same measure for `O=C(NC(=S)Nc1ccccc1Cl)c1csnn1`: 1 (active); for `Cc1cccc(OCC(=O)NC(=S)Nc2ccccc2N2CCOCC2)c1`: 0 (inactive); for `Cc1ccc(-c2nnc(SCC(=O)Nc3ccc4c(c3)OCCO4)n2N)cc1`: 0 (inactive).

With `COc1ccc(OC)c(C(=O)c2coc3ccc(O)c(CN4CCOCC4)c23)c1`, the manual score was 0 (inactive). The same measure for `CCOC(=O)c1[nH]c(C)c(C(=O)NC2CCCCC2)c1C`: 0 (inactive); for `CCOC(=O)c1c(NS(=O)(=O)c2ccc(Br)cc2)sc2c1CCC2`: 1 (active); for `CCC1(C)Cc2c(sc3[nH]c(=S)n(Cc4ccccc4)c(=O)c23)CO1` (stereo unspecified): 1 (active). In the case of `CC1CCC/C(=N\NC(=O)COc2ccc(Cl)cc2Cl)C1` (stereo unspecified), the manual score was 0 (inactive). In the case of `Cc1ccc(OCC(=O)NC(=S)Nc2cccc(C)n2)cc1`, the manual score was 1 (active). The figure for `CCCc1cc(=O)n2[nH]c(-c3ccc(Br)cc3)cc2n1` is 0 (inactive); for `COc1cccc(/C=N/n2c(-c3cccs3)n[nH]c2=S)c1` it is 1 (active). The same measure for `CN=C1c2c(-c3ccccc3)c3cc(OC)ccc3n2CCN1C`: 0 (inactive); for `CC1(C)CC(=O)C2=C(C1)N(c1ccccc1)C(N)=C(C#N)C2c1ccsc1` (stereo unspecified): -1 (active).

Consider `COc1ccccc1Nc1ccc(Nc2ccccc2OC)nn1`, for which the manual score was 0 (inactive). As to `Nc1sccc1C(=O)c1ccccc1`, the manual score is 0 (inactive). In the case of `Fc1ccccc1/C=N/NC(=S)Nc1ccc(Cl)cc1Cl`, the manual score was 0 (inactive).

As for `O=C(c1cnn2c(C(F)(F)F)cc(-c3cccs3)nc12)N1CCN(Cc2ccccc2)CC1`, the manual score is 0 (inactive). The same measure for `COC(=O)Nc1nnc(Cc2ccc(Cl)cc2)s1`: 0 (inactive); for `Cc1ccc2c(CC(=O)NC3CCCc4ccccc43)coc2c1` (stereo unspecified): 0 (inactive).

`NC(=O)CSc1ncnc2c1cnn2Cc1ccccc1`: the manual score was 0 (inactive). The same measure for `NS(=O)(=O)c1ccc(CCNC2CC(=O)N(Cc3ccccc3)C2=O)cc1` (stereo unspecified): 0 (inactive). Regarding `CCCOc1ccc(/C=N/NC(=O)C(=O)Nc2ccccn2)cc1`, the manual score was 1.5 (inactive). The same measure for `CCn1c(SCC(=O)c2cc(C)n(CC3CCCO3)c2C)nc2ccccc21` (stereo unspecified): 0 (inactive).

In the case of `COC(=O)c1ccc(C(=O)NC(=S)Nc2nc3c(s2)CCCC3)cc1`, the manual score was 1 (active). For the compound `Cc1ccc(-c2cc(-c3ccccc3)[nH]c(=S)c2C#N)cc1`, the manual score is 1 (active). As for `CCCn1c(=O)c2ccccc2n2c(SCC(=O)N3CCc4ccccc4C3)nnc12`, the manual score is -1 (active). The same measure for `Fc1ccccc1NC(=S)N/N=C/c1ccccc1Br`: 1 (active); for `O=C(Nc1nnc(-c2ccc(Cl)cc2)o1)C1=COCCO1`: 0.5 (inactive). With `CNC(=S)N/N=C1\C(=O)c2cccc3cccc1c23`, the manual score was 1 (active).

`Cc1cc(C)nc(N(C#N)Cc2ccc(Br)cc2)n1`: the manual score is 0 (inactive). The same measure for `FC(F)(F)c1cccc(N2CCN(C(=S)NC3CCCCC3)CC2)c1`: 0 (inactive). Consider `C=CCOn1c(=O)c(-c2cccs2)[n+]([O-])c2ccccc21`, for which the manual score is 3 (inactive). The same measure for `CCC(=O)N1c2ccc(C)cc2C2=NNC(=S)NC21O` (stereo unspecified): 1 (active); for `O=C(Nc1ncc(Br)s1)C(Cc1ccccc1)n1cccc1` (stereo unspecified): 1 (active). The figure for `Cc1ccc(-n2[nH]c(C)c(/C=N/c3ccccn3)c2=O)cc1` is 0.5 (inactive). The same measure for `CCOC(=O)c1c(NC(=S)Nc2ccccc2)sc2c1CCCCC2`: 1 (active); for `CCOC(=O)c1cc2n(c1N)-c1ccccc1C2=O`: 3 (inactive).

For the compound `O=C(Nc1cccs1)Nc1c(F)c(F)c(F)c(F)c1F`, the manual score is 0 (inactive). The same measure for `Cc1ccc(Nc2n[nH]c(C)c2[N+](=O)[O-])cc1C`: 0 (inactive); for `CCCCN(CCCC)S(=O)(=O)c1ccc(NC(=O)c2ccc([N+](=O)[O-])cc2Cl)cc1`: 0 (inactive); for `CCCCn1c(-c2ccc(Cl)cc2)nc2c(=O)n(C)c(=O)[nH]c21`: 0 (inactive). The same measure for `COc1ccc(OCc2nc(N)nc(Nc3ccccc3)n2)cc1`: 0 (inactive); for `COc1ccc(OC)c(C2C(C(=O)c3cc4ccccc4o3)=C(O)C(=O)N2c2cc(C)on2)c1` (stereo unspecified): -1 (active). The same measure for `COc1ccc(/C=N/NC(=O)c2nc(-c3ccccc3)cc(-c3ccccc3)n2)cc1`: 0 (inactive); for `CC1CCc2nn(CC(=O)N3CCN(C(=O)c4ccco4)CC3)cc2C1` (stereo unspecified): 0 (inactive).

As for `CCOP(=O)(c1ccccc1)c1nc(-c2ccccc2C)oc1N1CCCCC1` (stereo unspecified), the manual score was 0 (inactive). The same measure for `CCOC(=O)C1(C(C)(C)CC)CC(CSc2nc3ccccc3[nH]2)OC1=O` (stereo unspecified): 0 (inactive); for `Cc1ccc(S(=O)(=O)N2CCN(C)CC2)cc1-c1nnc2c3ccccc3c(C)nn12`: 0 (inactive).

For `Cc1ccc(C(=O)N/N=C/C2=Cc3ccccc3OC2C)cc1` (stereo unspecified), the manual score was 1 (active). The same measure for `COc1ccc(OC)c(Nc2cc(-c3ccccc3)nc(N)n2)c1`: 0 (inactive); for `NC(=O)SCC(=O)Nc1cccc(Cl)c1`: 0 (inactive); for `Cc1ccnc(NC(=S)NC(=O)/C=C/c2ccco2)c1`: 0 (inactive). Consider `CCOc1ccc(-c2nc(-c3ccc(OC)c(OC)c3)no2)cc1OCC`, for which the manual score was 0 (inactive). As for `CCC1c2ccc(C)n2CCN1C(=O)Nc1ccccc1C(=O)OC` (stereo unspecified), the manual score was 0 (inactive).

As for `O=C(Nc1ccc2oc(-c3ccncc3)nc2c1)c1c(F)c(F)c(F)c(F)c1F`, the manual score was 0 (inactive). The figure for `N#CC(C#N)=C1C=C2C=C(N3CCCCCC3)CCC2CC1` (stereo unspecified) is 3 (inactive); for `Fc1cccc2sc(Nc3nnc(-c4ccccc4)o3)nc12` it is 1 (active). The same measure for `Cc1oc(-c2cccc(Cl)c2)nc1CN1CCC(C(=O)NCc2ccco2)CC1`: 0 (inactive); for `COC(=O)c1ccc(CSc2ccc3nnc(-c4ccccc4)n3n2)o1`: -1 (active).

Consider `S=C(N/N=C/c1ccccc1)N1CCOCC1`, for which the manual score was 1 (active). With `COCc1nnc(NC(=O)C(C)C)s1`, the manual score was 0 (inactive). On to `Cc1ccc(-c2n[nH]c(=S)n2/N=C/c2ccc(C)s2)cc1`, for which the manual score was 1 (active). The figure for `N#Cc1nc(Cc2ccccc2)oc1NCCc1ccccc1` is 0 (inactive); for `Cn1c(-c2sc3ccccc3c2Cl)n[nH]c1=S` it is 1 (active); for `Cc1cc(C)c2nc(NC(=O)c3cc(C)on3)sc2c1` it is 1 (active). The same measure for `O=C(NC(=S)Nc1nc2ccccc2s1)c1ccco1`: 1 (active); for `COc1ccc(-n2ncc3c(NCc4cccs4)ncnc32)cc1`: 0 (inactive); for `O=C(N/N=C/c1ccc2cccc(OCc3ccccc3)c2n1)c1ccc(Br)cc1`: 1 (active). In the case of `COc1c(Cl)cc(Cl)cc1CNCCNCC(C)O` (stereo unspecified), the manual score is 0 (inactive). The same measure for `CCC(C)(C)n1nnnc1C(c1ccccn1)N1CCCCC1` (stereo unspecified): 0 (inactive); for `Cc1cccc(C(=O)NC(=S)NNC(=O)c2ccc(Cl)cc2)c1`: 1 (active).

`S=C(NCCc1ccccc1)Nc1ccc(Cl)cc1Cl`: the manual score was 0 (inactive). The figure for `Cc1cccc(C)c1NC1=NC(=S)N(c2ccc(N(C)C)cc2)C1(C)C` is 1 (active). The same measure for `NC(=O)COc1ccc(C2c3c(oc4ccccc4c3=O)C(=O)N2CC2CCCO2)cc1` (stereo unspecified): 0 (inactive).

Consider `COc1ccc(NC(=S)NC(NC(=O)/C=C/c2ccccc2)C(Cl)(Cl)Cl)cc1` (stereo unspecified), for which the manual score was 0 (inactive).

Consider `Cn1ncc2cc(NC(=S)NC(=O)c3ccccc3)ccc21`, for which the manual score was 1 (active). Take `COc1cccc2sc(Nc3nc(-c4ccccn4)cs3)nc12`: the manual score was 1 (active). The figure for `CCc1ccc2c(c1)c(N=NC1=NC(=O)CS1)c(O)n2CC` is 1 (active); for `N=c1c2c(ncn1CCN1CCOCC1)Oc1ccc3ccccc3c1C2c1ccccc1` (stereo unspecified) it is 0 (inactive). In the case of `COC(=O)c1sccc1NC(=O)CSc1ccccc1NS(=O)(=O)c1ccc(Cl)cc1`, the manual score is 0.5 (inactive).

On to `C=CCN1C(=O)/C(=C2/Sc3ccccc3N2C)SC1=Nc1c(C)n[nH]c1C`, for which the manual score was 0 (inactive). On to `O=c1c(-c2ccc(Cl)cc2)[n+]([O-])c2ccccc2n1O`, for which the manual score was 1 (active). The figure for `Cc1cc(NC(=O)c2c(F)cccc2Cl)n(-c2nc3ccccc3[nH]2)n1` is 0 (inactive). The figure for `CC(C)(C)c1ccc(SCC(N)=O)cc1` is 0 (inactive); for `Cc1nnc2n(C3CCCCC3)c(=O)c3c4c(sc3n12)COC(C)(C)C4` it is -1 (active). The same measure for `CCOC(=O)c1cc(NC(=O)SCC(=O)O)c(C)nc1C`: 0 (inactive). As to `O=C1C2C3C=CC(C3)C2C(=O)N1/N=C/c1cn(Cc2ccccc2)c2ccccc12` (stereo unspecified), the manual score is 0 (inactive). `COC(=O)c1c(NC(=S)Nc2ccc(F)cc2[N+](=O)[O-])sc2c1CCCCC2`: the manual score was 1 (active). The figure for `O=C(NC(=S)Nc1ccccc1N1CCCC1)c1ccc([N+](=O)[O-])cc1` is 1 (active). The figure for `COC(=O)c1ccccc1NC(=S)NC(NC(=O)c1ccccc1[N+](=O)[O-])C(Cl)(Cl)Cl` (stereo unspecified) is 1 (active). The figure for `CCCn1nnc(NC(=O)COc2ccc(C3CCCCC3)cc2)n1` is 0 (inactive); for `CC(=O)Nc1cccc2c1C(=O)N(c1cccc(C)c1)C2=O` it is 0 (inactive). In the case of `COc1ccccc1C(=O)NC(=S)NNC(=O)c1sc2ccccc2c1Cl`, the manual score was 1 (active). For the compound `Cc1ccccc1C(=O)NNC(=S)NC(=O)c1ccccc1`, the manual score was 1 (active). For the compound `CC(C)c1nc(N2CCOCC2)c(C#N)c2c1CCCC2`, the manual score is 0 (inactive). The figure for `Cc1cc(C)cc(OCC(=O)N2N=C(C(F)(F)F)CC2(O)C(C)(C)C)c1` (stereo unspecified) is 0 (inactive); for `CC1(C)CC(=O)c2c(noc2-c2ccccc2)C1` it is 0 (inactive); for `Oc1[nH]c2c(Cl)cc(Cl)cc2c1N=NC(=S)NCC1CCCO1` (stereo unspecified) it is 1 (active). The figure for `COC(=O)c1ccc2c(=O)n(C3CCCCC3)c(SCC#N)nc2c1` is 0 (inactive); for `O=C(Nc1nc(-c2ccccc2)c(-c2ccccc2)o1)c1ccc(F)cc1` it is 1 (active); for `COc1cccc(C(=O)NCc2cn3ccsc3n2)c1` it is 0 (inactive). As for `CCNC(=O)NC(=O)COC(=O)CCCSc1nc2ccccc2[nH]1`, the manual score is 0 (inactive).

On to `CCn1c(O)c(N=NC2=NC(=O)CS2)c2cc(C)ccc21`, for which the manual score is 1 (active). The figure for `O=C(NC(=S)Nc1nc2c(s1)CCCC2)c1ccc(C(=O)c2ccccc2)cc1` is 0 (inactive).
